Measurements as given in PubChem BioAssay (Tox21).
Results filed as inconclusive are left out. Unmarked numbers belong to inactive results. Calls follow the shape of the full dose curve.

Assay: qHTS assay to identify small molecule agonists of the endoplasmic reticulum stress response signaling pathway - cell viability counter screen (AID 1159517); also: nearly all actives have a fitted effect of over 50% in size
Conditions: ESRE-bla HeLa viability, CellTiter-Glo luminescence, 5 h; series mostly up to 61 µM; activity change, negative = cytotoxicity: at the top concentration
Source text: U.S. Tox21 Program National Center for Advancing Translational Sciences [NCATS] NIH Chemical Genomics Center [NCGC] U.S. Environmental Protection Agency [EPA] National Institutes of Environmental Health Sciences [NIEHS] National Toxicology Program [NTP] U.S. Food and Drug Administration [FDA] Tox21 Assay Overview: Endoplasmic Reticulum (ER) plays an important role in cellular signaling, protein folding/maturation, stress response, lipid biosynthesis, calcium storage and release etc. Under stress conditions, proteins in ER misfold or unfold, and leading to the expression of ER stress responsive genes. ER stress has been associated with a variety of pathophysiological conditions such as cancer, inflammation, neurodegenerative diseases, diabetes, ischemic heart disease etc. To identify the compounds that induce ER stress response, an ER stress reporter cell line, CellSensor ESRE-bla HeLa (Life Technologies, Carlsbad, CA) containing a beta-lactamase reporter gene under control of the Endoplasmic reticulum Stress Response Element (ESRE) was used to screen Tox21 10K compound library. The cytotoxicity of the Tox21 compound library against the ESRE-bla HeLa cell line was tested in parallel by measuring cell viability using the CellTiter-Glo assay in the same wells.
Tox21 Assay Protocol Summary: ESRE-bla HeLa cells were dispensed at 1,500 cells/6 uL of assay medium per well into black wall/clear-bottom 1536-well plates using a Multidrop Combi (ThermoFisher Scientific, Waltham, MA) dispenser. After the assay plates were incubated at 37 C and 5% CO2 for an overnight, 23 nL of compounds dissolved in DMSO, positive controls or DMSO only was transferred to the assay plate by a Pintool station (Kalypsys, San Diego, CA). The assay plates were incubated at 37 C and 5% CO2 for 5 hr. One uL of LiveBLAzer B/G FRET substrate (Life Technologies) was added using a FRD (Flying Reagent Dispenser, Aurora Discovery, San Diego, CA) and the plates were incubated at room temperature for 2 hr. Fluorescence intensity (405 nm excitation, 460 nm and 530 nm emissions) was measured using an Envision plate reader (PerkinElmer, Shelton, CT). For cytotoxicity, 4 ul/well of CellTiter-Glo reagent was added into the assay plates using an FRD. After 30 min incubation at room temperature, the luminescence intensity was measured using a ViewLux plate reader (PerkinElmer).
% is scaled to controls: 0 for no effect and ±100 for the full control effect.

Row | SMILES | activity change, negative = cytotoxicity
1 | CCOc1ccc(O)cc1 | -17.7%
2 | Nc1cccc(S(=O)(=O)c2cccc(N)c2)c1 | -3.09%
3 | O=C(CS)Nc1ccccc1 | -22.7%
4 | CCC(C)O (stereo not given) | -22.2% [at 78.8 µM]
5 | O=C(Nc1ccc(S(=O)(=O)N2CCOCC2)cc1)c1cc(Cl)ccc1NS(=O)(=O)c1ccc(Cl)s1 | -5.86%
6 | CCCCCCCCCCCCCCOS(=O)(=O)O | -29.2%
7 | C=CC(=O)OCCOCCOC(=O)C=C | 12.3% [at 78.8 µM]
8 | S=C([S-])NCCNC(=S)[S-].[Mn+2] | 3.4%
9 | CC(C)Cc1ccc(C(C)C(=O)OCc2ccccn2)cc1 (stereo not given) | -10.4%
10 | CC(=O)c1ccc2c(c1)N(CCCN(C)C)c1ccccc1S2 | -13.5%
11 | O=C(OCCCCCCOC(=O)c1ccccc1)c1ccccc1 | -1.83%
12 | NC(N)=NCCC[C@H](N)C(=O)O | -7.79% [at 6.95 µM]
13 | COc1ccc(-c2nc3ccc(C4=NNC(=O)CC4C)cc3[nH]2)cc1 (stereo not given) | 2.33%
14 | COc1ccc(C(=O)Nc2nc3ccccc3c(NCc3ccccc3)c2C#N)cc1 | -7.79%
15 | Cn1c(=O)cc(Oc2ccc(F)cc2F)c2cnc(NCC(C)(C)O)nc21 | 12.9%
16 | COc1ccnc(CS(=O)c2nc3ccc(OC(F)F)cc3[nH]2)c1OC (stereo not given) | -29.4%
17 | COS(=O)(=O)C(F)(F)F | -25.5% [at 78.8 µM]
18 | CCC(CC)Nc1ccc(C)c(C)c1 | -1.36%
19 | NCC(=O)CCC(=O)O | -0.665%
20 | NC(=O)C(c1ccccc1)(c1ccccc1)[C@@H]1CCN(CCc2ccc3c(c2)CCO3)C1 | 7.21%

Row | SMILES | activity change, negative = cytotoxicity
21 | Cc1c(N)cccc1[N+](=O)[O-] | 4.61% [at 78.8 µM]
22 | CCc1c(C(=O)NN2CCCCC2)nn(-c2ccc(Cl)cc2Cl)c1-c1ccc(Br)cc1 | -9.96%
23 | Nc1cccc([N+](=O)[O-])c1 | -13.6%
24 | CC1(c2ccccc2)OC(C(=O)O)=CC1=O (stereo not given) | 5.98%
25 | C=CC(=O)OCCOCCOCCOCCOC(=O)C=C | -13.5% [at 78.8 µM]
26 | CC1=CC=C(C(C)C)CC1 | -6.71%
27 | C[N+](C)(C)CCOC(=O)CCC(=O)OCC[N+](C)(C)C | 8.44%
28 | CC1=CCCC(C)(C)C12CCC(C)O2 (stereo not given) | -13.5%
29 | CCOc1ccc(N)c([N+](=O)[O-])c1 | -7.18%
30 | CCCCCCc1ccc(-c2ccc(C#N)cc2)cc1 | -5.07%
31 | OC(C#CCN1CCCC1)(c1ccccc1)c1ccccc1 | 16.5%
32 | CC1=CC[C@H](C(C)C)C=C1 | -15.8%
33 | CCCCCCCCCCCCCCCCCCOS(=O)(=O)O | -28.2%
34 | CCC(C)(C)CC | -24.6% [at 78.8 µM]
35 | C[C@H]1C[C@H]2[C@@H]3CCC4=CC(=O)C=C[C@]4(C)[C@@]3(Cl)[C@@H](O)C[C@]2(C)[C@@]1(O)C(=O)CO | 1.9%
36 | COCC(C)OC(C)=O (stereo not given) | 1.97%
37 | CC(C)(COC(=O)c1ccccc1)COC(=O)c1ccccc1 | 0.32%
38 | C#C[C@]1(O)CC[C@H]2[C@@H]3CCc4cc(OC5CCCC5)ccc4[C@H]3CC[C@@]21C | -27.5%
39 | CNCCCN1c2ccccc2CCc2ccccc21 | -7.89%
40 | C[C@@H]1C[C@H]2O[C@@]3(O[C@@H]2C(C)(C)O)[C@H](O)[C@@]2(C)[C@@H]4CC[C@H]5C(C)(C)[C@@H](O[C@@H]6OC[C@@H](O)[C@H](O)[C@H]6O)CC[C@@]56C[C@@]46CC[C@]2(C)[C@@H]13 | 13.9%
